Unmarked numbers belong to inactive results. Results filed as inconclusive are left out. Where a call stands in place of a potency, no number is given. Calls of active or inactive are those of the source. Unless noted, calls come from the whole dose curve; as a rule, active = well fitted curve in the direction sought with a large enough effect in the repeat runs; inconclusive = weak or mixed curves; inactive = no such curve, though single readings can be large; an effect the other way counts as inactive or inconclusive.
Key:
[1] = qHTS assay to identify small molecule agonists of the hypoxia (HIF-1) signaling pathway - cell viability counter screen (AID 1224844; calls by dose curve; note: nearly all actives have a fitted effect of over 50% in size)
How it was run: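 Luminescent ATP content (CellTiter-Glo, 30 min, room temperature) served as the viability measure in HRE-bla ME-180 cells exposed to compounds for 17 hrs in low-serum medium (0.5% dialyzed FBS).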

[2] = qHTS assay to identify small molecule agonists of H2AX (AID 1224845; active = well fitted activation curve with a large enough effect in the signal ratio in the repeat runs, not every such curve was filed as active; the % refers to the signal ratio)
How it was run: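 Wild-type CHO-K1 cells plated overnight, then exposed 3 hr at 37C to compounds at 15 concentrations (0.76% DMSO). Lysed, then HTRF anti-pH2AX(S139)-cryptate/anti-H2AX-d2 detection after 24 hr at room temperature; emissions 665 and 620 nm.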

[3] = qHTS assay to identify small molecule agonists of H2AX - cell viability counter screen (AID 1224847; calls by dose curve; note: top concentration of the series differs between compounds; nearly all actives have a fitted effect of over 30% in size)
How it was run: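 Viability of CHO-K1 (wild type) cells after 3 hr compound exposure was measured by CellTiter-Glo luminescence.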

[4] = qHTS assay to identify small molecule antagonists of the estrogen related receptor (ERR) signaling pathway from Tox21 library (AID 1224848); note: nearly all actives have a fitted effect of over 50% in size
How it was run: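 Screening used an ERR reporter line supplied by NTP, exposed for 18 h at 37 C to library compounds delivered in DMSO. Signal was luciferase luminescence developed with ONE-Glo at room temperature for 30 min.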

[5] = qHTS assay to identify small molecule agonists of the estrogen related receptor (ERR) signaling pathway from Tox21 library (AID 1224849; calls by dose curve; note: nearly all actives have a fitted effect of over 15% in size); conditions: ERR reporter cell line, ONE-Glo luciferase, 18 h; at 92.4 µM (top of the series) unless noted
How it was run: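 We plated ERR reporter cells, waited 6 h, added compounds in DMSO by pin tool and incubated them 18 h at 37 C. ONE-Glo was then added and luminescence read after 30 min.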

[6] = qHTS RealTime-Glo MT Cell Viability Assay in HepG2 cells - 24 hour (AID 1224867); note: nearly all actives have a fitted effect of over 50% in size
How it was run: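 Viability was tracked continuously by NanoLuc luminescence from prosubstrate reduced by living HepG2 cells, at successive time points over 40 h of compound exposure. Cells with reagent were preincubated 5 h at 37 °C before compound addition.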

[7] = qHTS RealTime-Glo MT Cell Viability Assay in HEK293 cells - 32 hour (AID 1224868); note: nearly all actives have a fitted effect of over 50% in size; note: potency is the fitted concentration of half-maximal effect
How it was run: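 Viability tracked continuously by luminescence as live cells reduce a prosubstrate for NanoLuc; HEK293 cells preincubated 5 h, compound-treated at 37 C, and read at 0, 8, 16, 24, 32 and 40 h.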

[8] = A CellTox Green Cytotoxicity Assay to monitor cytotoxicity in HEK293 cells - 0 hour (AID 1224869); note: nearly all actives have a fitted effect of over 50% in size
How it was run: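 Each value comes from one timepoint of a single continuous run in which HEK293 cells with CellTox Green were exposed to compound for up to 40 h at 37 C, dye fluorescence rising with cell death.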

[9] = qHTS RealTime-Glo MT Cell Viability Assay in HepG2 cells - 40 hour (AID 1224870); note: nearly all actives have a fitted effect of over 50% in size; note: potency is the fitted concentration of half-maximal effect
How it was run: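 HepG2 cells mixed with RealTime-Glo MT reagents (NanoLuc plus cell-permeant prosubstrate) were seeded at 600 cells/well, incubated 5 h at 37 C/5% CO2, then pinned with compounds in DMSO; nonlytic luminescence tracked viability during 40 h treatment.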

[10] = qHTS assay to identify small molecule agonists of the hypoxia (HIF-1) signaling pathway (AID 1224846; active = well fitted activation curve with a large enough effect in the signal ratio in the repeat runs, not every such curve was filed as active; the % refers to the signal ratio)
How it was run: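 Measured by blue/green FRET after loading CCF4-AM: beta-lactamase expressed from a hypoxia response element in ME-180 cells. Test agents were delivered in DMSO and left 17 hrs; cells had been plated 5 hrs earlier in low-serum (0.5% dialyzed FBS) medium.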

Row | Compound | Potency [1] | outcome [2] | Potency [3] | Potency [4] | activity change, positive = activation [5] | Potency [6] | Potency [7] | outcome [8] | Potency [9] | outcome [10]
1 | CC(C)[N+](C)(CCC(C(N)=O)(c1ccccc1)c1ccccc1)C(C)C | inactive | inactive | inactive | inactive | 4.04% [at 42.5 µM] | inactive | inactive | inactive | 19 µM (active) | 
2 | CON(C)C(=O)Nc1ccc(Br)cc1 | inactive | inactive |  |  |  | inactive | inactive |  | inactive | inactive
3 | CCNP(=S)(OC)O/C(C)=C/C(=O)OC(C)C (centres undefined) | inactive | inactive |  |  |  | inactive | inactive | inactive | inactive | inactive
4 | CC(Cc1ccccc1)NCCn1cnc2c1c(=O)n(C)c(=O)n2C (centres undefined) | inactive |  | inactive | inactive | -15.8% | inactive | 21.6 µM (active) |  | inactive | inactive
5 | CC[C@H](O)C(C[C@H](C)N(C)C)(c1ccccc1)c1ccccc1 | inactive | inactive |  |  |  | inactive |  | inactive | inactive | inactive
6 | CC(C)(C)NC[C@H](O)c1ccc(O)cc1Cl | inactive |  | inactive | inactive | 0.107% [at 42.5 µM] | inactive | inactive | inactive | inactive | inactive
7 | CCN[C@@H](C)Cc1ccccc1 | inactive | inactive |  | inactive | 9.72% | inactive | inactive | inactive | inactive | 
8 | N[C@@H](Cc1ccc(Oc2cc(I)c(O)c(I)c2)c(I)c1)C(=O)O | inactive | inactive | inactive |  |  | inactive | inactive | inactive | inactive | 
9 | COc1ccc(CN2CCNCC2)c(OC)c1OC | inactive | inactive | inactive | inactive | -10% [at 42.5 µM] | inactive | inactive | inactive | inactive | 
